# Test results from PubChem BioAssay (NCATS).
# Inconclusive results are not listed. A call without a number means that no potency is given here. Active and inactive are the calls of the source. Unless noted, calls come from the whole dose curve; as a rule, active = well fitted curve in the direction sought with a large enough effect; inconclusive = small, poorly fitted or top-dose-only effect, or another doubt; inactive = no such curve, though single readings can be large; an effect the other way counts as inactive or inconclusive.
# Experiments:
# [1] = qHTS for differential inhibitors of proliferation of Plasmodium falciparum line HB3 (AID 1886); settings: Potency: Plasmodium falciparum HB3 proliferation inhibition;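 note: parasites grown with compound for 72 h before SYBR Green readout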; note: potency is the fitted concentration of half-maximal effect
# [2] = molecular target: ATP-dependent DNA helicase Q1 (Homo sapiens) (UniProt P46063); assay: qHTS Validation Assay for Inhibitors of RecQ-Like Dna Helicase 1 (RECQ1) (AID 2353)
# Excerpt: Survival of cells and the faithful propagation of the genome depend on elaborate mechanisms of detecting and repairing DNA damage. Treatment of advanced cancer relies on radiation therapy or chemotherapy, which kill cancer cells by causing extensive DNA damage. It is often found, that cancer cells develop resistance to therapy through enhanced activity of DNA repair functions; this has led to an increased interest in developing drugs that interfere with DNA repair, which could sensitize cancer cells to conventional therapy.
# This validation qHTS assay pertains to human RECQ1, which is important in resolving abnormal DNA structures formed during replication or homologous recombination. Shutting down the expression of RECQ1 leads to chromosomal instability and higher radiation sensitivity in cultured cells.
# The validation assay was a fluorescence quenching based kinetic qHTS for RECQ1 Helicase DNA unwinding. The activity was measured as ATP-dependent separation of a 20-bp DNA duplex extended by 30-nt single-stranded tails (forked duplex). The forked DNA substrate was tagged with rhodamine fluorophore (carboxytetramethyl rhodamine, TAMRA) and BHQ-2 (Black Hole Quencher 2) dark quencher. Strand separation results in an increase in the fluorescence of TAMRA (excitation 525 nm, emission 598 nm). This substrate construct operates in a red-shifted region where very few compound library members have been noted to fluoresce (PubChem AIDs 593 and 594). An additional feature of the assay is the inclusion of 2.5 ug/ml poly (dIdC), to reduce interference by compounds such as DNA intercalators, a major source of false inhibitors.
# Opher Gileadi, Structural Genomics Consortium, University of Oxford
# Screening Center PI: Austin, C.P.
# Screening Center: NIH Chemical Genomics Center [NCGC]
# Three uL of reaction buffer (25 mM Tris-HCl (pH 8.0), 5 mM NaCl, 2 mM MgCl2, 1mM DTT, 0.01% Tween- 20, and 2.5 ug/ml poly(dI-dC), including enzyme (50 nM RECQ1T1), were dispensed into a 1536-well Greiner black assay plate via solenoid-valve based nanoliter dispensers. Compounds (23 nl each in columns 5-48) and control (23 nl each in column 2 as dose-response) were transferred via a Kalypsys pintool equipped with a 1536-pin array. The plates were incubated for 15 min at room temperature, and then 1 ul of substrates (200 nM DNA and 2 mM ATP, final concentrations) was added to start the reaction. The plate was transferred into a ViewLux high-throughput CCD imager where the reaction progress was measured in a discontinuous kinetic mode (two reads spaced 2 hours apart, with intermediate room temperature incubation of the covered assay plate) by using standard red-fluorescence optics (excitation filter 525 nm, emission filter 598 nm). Enzyme-free and vehicle (DMSO) controls were included for signal normalization.
# [3] = Validation screen for inhibitors of Lassa infection (AID 463096; calls by dose curve; note: potency is the fitted concentration of half-maximal effect)
# [4] = molecular target: Ferritin light chain (Equus caballus) (UniProt P02791); assay: qHTS Validation Assay for Identification of Novel General Anesthetics (AID 2323)
# In short: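 Competitive displacement of profluorescent 1-aminoanthracene (1-AMA, 50% saturated solution in PBS) from 10 uM horse-spleen apoferritin. Compounds incubated 10 min at room temperature; fluorescence read at 380 nm excitation/535 nm emission, normalized to free 1-AMA and complex, fitted with four-parameter Hill equation.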
# [5] = Cytometric Cell-Based qHTS for Inhibitors of the mTORC1 Signaling Pathway in MEF (Tsc2-/-, p53-/-) Cells (AID 2660);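 note: percent of cells above a phospho-rpS6 to PI ratio cutoff in each well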
# In short: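 Immunofluorescence qHTS of rpS6 Ser235/236 phosphorylation: MEFs (Tsc2-/-, p53-/-) treated 24 h, 37 C, in DMEM + 10% FBS. Alexa-488 signal normalized to PI count, referenced to rapamycin (7.5 nM) and DMSO; PI cell number recorded for viability.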
# [6] = High Content Imaging Cell-Based qHTS for Inhibitors of the mTORC1 Signaling Pathway in MEF (Tsc2-/-, p53-/-) Cells (AID 2666); settings: at 38.3 µM (top of the series);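 note: percent of cells scored positive for phospho-rpS6 Ser235/236 immunostaining by imaging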
# In short: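 Phospho-rpS6 (Ser235/236) immunofluorescence, normalized and scored as % positive cells using rapamycin and DMSO controls, was read in empty-vector Tsc2-/-, p53-/- MEFs after 24 h compound exposure at 37 C; propidium iodide counted cells.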
# [7] = High Content Imaging Cell-Based qHTS for Inhibitors of the mTORC1 Signaling Pathway in MEF Cells (AID 2667);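 note: Tsc2-/- p53-/- MEFs stably re-expressing wild-type Tsc2 exposed 24 h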
# Excerpt: NIH Molecular Libraries Probe Production Centers Network [MLPCN]
# (§1) NIH Chemical Genomics Center [NCGC]
# Assay Submitter (PI): Blenis, John; Hoffman, Greg; Harvard University
# NCGC Assay Overview: The mammalian target of rapamycin (mTOR) is an intracellular serine/threonine kinase Aberrant regulation of mTOR signaling plays a causative role in a number of human diseases, including cancer, benign tumors such as lymphangioleiomyomatosis (LAM) and Tuberous Sclerosis Complex (TSC), and metabolic diseases such as diabetes and obesity. This project aims to identify inhibitors of ribosomal protein S6 (rpS6) phosphorylation. The phosphorylation of rpS6 is a key event downstream of mTOR activation. The assay uses a phospho-specific antibody of phospho-rpS6 to detect inhibitors of mTOR activation. Mutations in the Tsc1 and Tsc2 genes are the underlying genetic lesions responsible for TSC, causing constitutive activation of the mTORC1 pathway and leading to profound effects on cell metabolism. Aberrant metabolism in cancer has recently received significant attention as a target to develop therapeutic agents in the treatment of cancer.1 As Tsc2-/- cells have lost the ability to respond to energy and growth factor deprivation, these cells are unable to properly down regulate cellular biosynthetic processes in response to metabolic stress, and are thus extremely sensitive to glucose deprivation-induced death.2 A central goal of this project is to explore the unique cell survival and metabolic properties of cells with Tsc1 or Tsc2 by screening for compounds that selectively target the Tsc2-/- MEFs by screening both Tsc2-/- and WT MEF cell lines. We hope to better understand these aspects of TSC physiology in order to exploit them for therapeutic benefit.
# NCGC IN Cell Assay Protocol:
# For quantitative high throughput analysis of mTORC1 signaling, we developed a cell-based assay for immuno-fluorescence based detection of rpS6 phosphorylation on the Acumen Explorer that will be used a platform for the primary small molecule screen. Mouse embryonic fibroblasts (MEFs) are cultured in 1536-well plates using DMEM + 10% FBS. Twenty-four hrs after plating, test compounds (solubilized in DMSO) are delivered and incubated with the cells for 24 hrs at 37 degree Celsius. Following the incubation, media with compound is aspirated and the cells are fixed in 4% paraformaldehyde (PFA) containing PBS + 0.2% TX-100. […] The fluorescence emission filters used were HQ460/40M and HQ535/50M for the Hoechst and Alexa-488 cytoplasmic stains, respectively. The normalized phospho-S6 staining is calculated as the ratio of […] for the single concentration rapamycin control ([…] nM) and DMSO columns. […]
# [8] = Cytometry Cell-Based qHTS for Inhibitors of the mTORC1 Signaling Pathway in MEF cells (AID 2668); note: potency is the fitted concentration of half-maximal effect
# In short: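 WT MEFs (Tsc2-/-, p53-/- stably re-expressing WT Tsc2) in DMEM + 10% FBS received compounds 24 hrs after plating, for 24 hrs at 37 degree Celsius. Fixed cells stained with Alexa-488 anti-phospho-rpS6 Ser235/236 and propidium iodide; laser-scanning cytometry read-out.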
# [9] = molecular target: RecQ-like DNA helicase BLM (Homo sapiens) (UniProt P54132); assay: qHTS Validation Assay for Inhibitors of Bloom's syndrome helicase (BLM) (AID 2364)
# In short: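 50 nM BLM preincubated 15 min at room temperature with compound in pH 8.0 Tris buffer containing 2.5 ug/ml poly(dI-dC); started with 200 nM TAMRA/BHQ-2 forked duplex and 2 mM ATP (final). Unwinding read as TAMRA fluorescence increase, two reads 2 h apart.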
# [10] = qHTS Assay for Identification of Small Molecule Inducers of Hypoxia Response (AID 2120; active = well fitted curve in the direction sought with a large enough effect in the signal ratio, with a control signal flat, not every such curve was filed as active; the % refers to the signal ratio)
# Excerpt: as §1
# NIH Molecular Libraries Screening Centers Network [MLSCN]
# National Institutes of Environmental Health Sciences [NIEHS]
# National Toxicology Program [NTP]
# Hypoxia-inducible factor-1 (HIF-1) is the major hypoxia-regulated transcription factor that controls cellular responses to low oxygen concentration. HIF-1 is composed of two subunits: hypoxia responsive HIF-1a and constitutively expressed HIF-1b, which is also known as aryl hydrocarbon receptor nuclear translocator. During hypoxic conditions, HIF-1a heterodimerizes with HIF-1b and translocates into the nucleus where the HIF-1 complex binds to the hypoxia-response element (HRE) and activates expression of target genes such as VEGF (vascular endothelial growth factor). The HIF-1 pathway is essential to normal growth and development, and is involved in the pathophysiology of cancer, inflammation, and ischemia.
# Using a beta-lactamase reporter-gene under control of the hypoxia response element, a cell-based assay [CellSensor(TM) HRE-bla ME-180 developed by Invitrogen Corp.] was used to measure hypoxia-induced signaling. Library compounds were measured for their ability to induce the reporter gene activity. Compounds were screened in a titration series in 1536-well format. The inducers were identified based on the AC50 values derived from the screening data.
# NCGC Assay Protocol Summary
# 2500 cells/5uL in Opti-MEM medium containing 0.5% dialyzed FBS, 0.1 mM NEAA, 1 mM sodium pyruvate and 10 mM HEPES was dispensed into 1536-well plates and cells were cultured at 37 degrees Celsius for 4-5 hours and then 23 nL of compounds or DMSO were delivered to each well using a pin tool. The plates were incubated at 37 degrees Celsius for 17 hours. 1 uL of CCF4-dye mixture was added to each well. After incubated at room temperature for 2.5 hours the plates were measured on an EnVision plate reader at Excitation 405nm, Emission1=460nm and Emission 2=530nm. The %Activity was determined from the ratio of 460nm/530nm.
# Sequence of Ferritin light chain (Equus caballus) (P02791 2-175 limits assumed): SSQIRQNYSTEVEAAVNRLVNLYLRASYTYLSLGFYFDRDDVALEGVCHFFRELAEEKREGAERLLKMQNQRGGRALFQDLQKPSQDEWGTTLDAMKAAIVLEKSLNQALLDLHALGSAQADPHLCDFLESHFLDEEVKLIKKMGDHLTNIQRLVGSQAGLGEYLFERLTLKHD
# Sequence of RecQ-like DNA helicase BLM (Homo sapiens) (P54132 whole entry, looked up): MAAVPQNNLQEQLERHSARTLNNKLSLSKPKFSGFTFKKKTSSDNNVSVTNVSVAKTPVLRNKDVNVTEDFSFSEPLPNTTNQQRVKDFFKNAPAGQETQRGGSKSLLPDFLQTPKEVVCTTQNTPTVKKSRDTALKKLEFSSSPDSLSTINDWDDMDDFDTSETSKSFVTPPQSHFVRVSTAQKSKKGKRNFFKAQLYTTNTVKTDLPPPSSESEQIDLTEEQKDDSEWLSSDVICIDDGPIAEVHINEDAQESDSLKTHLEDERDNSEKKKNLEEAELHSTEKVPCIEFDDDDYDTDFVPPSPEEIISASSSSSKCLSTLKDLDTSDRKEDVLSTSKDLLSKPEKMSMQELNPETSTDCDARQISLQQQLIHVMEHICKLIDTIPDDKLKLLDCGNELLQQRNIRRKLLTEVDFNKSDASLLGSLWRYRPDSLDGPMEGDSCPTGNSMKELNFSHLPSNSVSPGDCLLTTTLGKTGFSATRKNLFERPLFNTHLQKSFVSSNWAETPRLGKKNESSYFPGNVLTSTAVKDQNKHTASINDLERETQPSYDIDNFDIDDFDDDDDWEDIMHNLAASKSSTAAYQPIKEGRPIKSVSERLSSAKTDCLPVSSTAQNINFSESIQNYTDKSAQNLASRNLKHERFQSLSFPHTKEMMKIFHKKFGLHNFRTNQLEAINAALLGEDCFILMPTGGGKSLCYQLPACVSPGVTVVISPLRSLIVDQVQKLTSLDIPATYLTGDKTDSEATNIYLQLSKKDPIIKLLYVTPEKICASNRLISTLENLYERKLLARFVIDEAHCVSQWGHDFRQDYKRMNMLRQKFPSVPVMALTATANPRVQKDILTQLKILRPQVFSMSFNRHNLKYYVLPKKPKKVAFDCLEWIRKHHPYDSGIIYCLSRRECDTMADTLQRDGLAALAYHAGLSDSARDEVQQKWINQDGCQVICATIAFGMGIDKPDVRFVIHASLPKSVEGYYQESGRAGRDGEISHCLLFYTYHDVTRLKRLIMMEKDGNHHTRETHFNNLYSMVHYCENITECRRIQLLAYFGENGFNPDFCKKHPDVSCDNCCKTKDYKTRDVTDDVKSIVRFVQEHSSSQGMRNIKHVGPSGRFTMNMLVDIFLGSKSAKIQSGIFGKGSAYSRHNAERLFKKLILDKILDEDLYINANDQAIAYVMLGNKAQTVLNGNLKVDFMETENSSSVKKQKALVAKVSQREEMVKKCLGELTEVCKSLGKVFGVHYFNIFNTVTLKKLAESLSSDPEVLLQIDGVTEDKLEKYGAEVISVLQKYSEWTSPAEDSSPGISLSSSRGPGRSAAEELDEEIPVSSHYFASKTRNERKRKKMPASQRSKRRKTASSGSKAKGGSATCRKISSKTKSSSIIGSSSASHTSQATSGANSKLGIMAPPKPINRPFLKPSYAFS
# Sequence of ATP-dependent DNA helicase Q1 (Homo sapiens) (P46063 whole entry, looked up): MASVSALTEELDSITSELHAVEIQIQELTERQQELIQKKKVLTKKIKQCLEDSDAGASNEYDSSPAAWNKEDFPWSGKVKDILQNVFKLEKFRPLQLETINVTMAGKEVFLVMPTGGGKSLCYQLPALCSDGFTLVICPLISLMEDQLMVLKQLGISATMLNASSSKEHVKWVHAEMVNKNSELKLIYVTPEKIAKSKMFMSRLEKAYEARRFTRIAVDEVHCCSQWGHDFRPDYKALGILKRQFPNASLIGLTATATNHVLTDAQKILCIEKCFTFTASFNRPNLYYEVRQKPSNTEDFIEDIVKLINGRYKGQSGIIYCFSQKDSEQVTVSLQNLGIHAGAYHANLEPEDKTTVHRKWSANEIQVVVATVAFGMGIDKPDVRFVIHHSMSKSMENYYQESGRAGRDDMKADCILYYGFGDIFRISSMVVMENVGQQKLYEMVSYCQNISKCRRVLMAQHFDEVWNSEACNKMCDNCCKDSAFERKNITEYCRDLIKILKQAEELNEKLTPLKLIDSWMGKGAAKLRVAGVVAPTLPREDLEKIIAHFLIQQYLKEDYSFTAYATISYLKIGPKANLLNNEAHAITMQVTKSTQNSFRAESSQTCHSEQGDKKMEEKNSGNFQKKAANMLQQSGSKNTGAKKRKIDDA
smiles,measurement,setting,value
CCCCCCCCC(=O)NCc1ccc(O)c(OC)c1,Potency,[1],inactive
same,outcome,[2],inactive
same,Potency,[3],inactive
C=Cc1c(C)c2cc3[nH]c(cc4nc(cc5nc(cc1[nH]2)C(C)=C5CCC(=O)O)C(CCC(=O)O)=C4C)c(C)c3C=C,Potency,[3],inactive
Nc1c2c(nc3ccccc13)CCCC2,Potency,[3],inactive
C[N+](C)(C)CCOC(=O)CCC(=O)OCC[N+](C)(C)C,Potency,[3],inactive
COc1ccc(C(=O)N2CCCC2=O)cc1,Potency,[1],inactive
same,outcome,[4],inactive
same,outcome,[2],inactive
same,outcome,[5],inactive
same,outcome,[6],inactive
same,outcome,[7],inactive
same,Potency,[8],inactive
same,Potency,[3],inactive
Brc1c(NC2=NCCN2)ccc2nccnc12,outcome,[4],inactive
same,Potency,[3],inactive
CN(C)CC[C@@H](c1ccc(Cl)cc1)c1ccccn1,Potency,[3],inactive
CC(=O)OCC1=C(C(=O)O)N2C(=O)[C@@H](NC(=O)CSc3ccncc3)[C@H]2SC1,Potency,[3],inactive
O=C(O)c1nn(Cc2ccc(Cl)cc2Cl)c2ccccc12,Potency,[1],inactive
same,outcome,[4],inactive
same,outcome,[2],inactive
same,outcome,[9],inactive
same,outcome,[5],inactive
same,outcome,[6],inactive
same,outcome,[7],inactive
same,Potency,[8],inactive
same,Potency,[3],inactive
c1ccc2nc(N3CCNCC3)ccc2c1,Potency,[1],inactive
same,outcome,[4],inactive
same,outcome,[2],inactive
same,outcome,[9],inactive
same,Potency,[3],inactive
C=CCc1ccccc1OCC(O)CNC(C)C (stereo not given),Potency,[3],inactive
COc1ccccc1N1CCN(CCCNc2cc(=O)n(C)c(=O)n2C)CC1,Potency,[3],inactive
COC(=O)C1=CCCN(C)C1,Potency,[1],inactive
same,outcome,[4],inactive
same,outcome,[2],inactive
same,outcome,[5],inactive
same,outcome,[6],inactive
same,outcome,[7],inactive
same,Potency,[8],inactive
same,Potency,[3],inactive
Cc1ccc(=O)n(-c2ccccc2)c1,Potency,[3],inactive
CC[C@H]1CN2CCc3cc(OC)c(OC)cc3[C@@H]2C[C@@H]1C[C@H]1NCCc2cc(OC)c(OC)cc21,Potency,[1],0.112 µM (active)
same,Potency,[8],5.21 µM (active)
same,Potency,[3],0.158 µM (active)
CN(C)CCCN1c2ccccc2Sc2ccccc21,Potency,[3],inactive
OC(CN1CCC(Cc2ccc(F)cc2)CC1)c1ccc(Cl)cc1 (stereo not given),Potency,[3],inactive
CC1=C(CC(=O)O)c2cc(F)ccc2/C1=C\c1ccc(S(C)=O)cc1 (stereo not given),Potency,[3],inactive
NC(=O)CN1CCCC1=O,Potency,[1],inactive
same,outcome,[4],inactive
same,outcome,[2],inactive
same,outcome,[5],inactive
same,outcome,[6],inactive
same,outcome,[7],inactive
same,Potency,[8],inactive
same,Potency,[3],inactive
CN(C)C(=S)SSC(=S)N(C)C,outcome,[10],inactive
COP(=O)(OC)OC=C(Cl)Cl,outcome,[10],inactive
OCc1cc(C(O)CNCCCCCCOCCCCc2ccccc2)ccc1O (stereo not given),Potency,[3],inactive
NC(N)=N/N=C/c1c(Cl)cccc1Cl,Potency,[1],6.31 µM (active)
same,outcome,[9],inactive
same,Potency,[3],inactive
CC(N)C(=O)OC(C)(C)Cc1ccc(Cl)cc1 (stereo not given),Potency,[1],14.1 µM (active)
same,outcome,[4],inactive
same,outcome,[2],inactive
same,outcome,[9],inactive
same,Potency,[3],inactive
Cn1cnc2c1c(=O)[nH]c(=O)n2C,Potency,[3],inactive
Nc1ccn([C@H]2CC[C@@H](CO)O2)c(=O)n1,Potency,[3],inactive
c1ccc([C@H]2CN3CCSC3=N2)cc1,Potency,[3],inactive
C[C@@H]1C[C@@H]([C@H](O)CC2CC(=O)NC(=O)C2)C(=O)[C@@H](C)C1,outcome,[10],inactive
CNC(=O)Oc1ccc2c(c1)[C@]1(C)CCN(C)[C@@H]1N2C,Potency,[1],5.01 µM (active)
same,Potency,[3],inactive
CNC(=O)Oc1cccc2ccccc12,outcome,[10],inactive
NC(N)=NC(=O)c1nc(Cl)c(N)nc1N,Potency,[1],10 µM (active)
same,outcome,[4],inactive
same,outcome,[9],inactive
same,Potency,[3],inactive
C[N+](C)(C)CCCCCCCCCC[N+](C)(C)C,Potency,[1],1.78 µM (active)
same,outcome,[4],inactive
same,Potency,[3],inactive
Oc1c(Br)cc(Br)cc1Br,outcome,[10],inactive
NS(=O)(=O)c1cc2c(cc1Cl)NC(C1CC3C=CC1C3)NS2(=O)=O (stereo not given),Potency,[3],inactive
O=C1N(c2ccccc2)c2ccccc2C1(Cc1ccncc1)Cc1ccncc1,Potency,[3],inactive
